The text below walks through data of PubChem BioAssay.

The source made the active and inactive calls.

Assay [1] is described as follows: binders of probe aFSTL3 on microarray, primary screen, stem cell growth factor project, biochemical, small-molecule microarray, fluorescence 635/667 (AID 1064).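 Also: measures binding of the biotinylated anti-FSTL3 antibody to printed compounds.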 The settings on record: higher = more signal.
Assay [2] is described as follows: binders from COS7 lysate, DM2A8 probe, primary screen, torsin A project, cell lysate, small-molecule microarray, fluorescence 635/667 (AID 1065). The settings on record: higher = more signal, COS7 lysate expressing mutant human TOR1A.
Assay [3] can be described thus: binders of probe aFGF2 on microarray, primary screen, stem cell growth factor project, biochemical, small-molecule microarray, fluorescence 635/667 (AID 1067).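 Also: measures binding of biotinylated aFGF2 protein to printed compounds on slides; z-score merges feature fluorescence and signal-to-noise across triplicate slides.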 Conditions: higher = more signal.
The nature of assay [4]: binders of probe aFGF10 on microarray, primary screen, stem cell growth factor project, biochemical, small-molecule microarray, fluorescence 635/667 (AID 1071).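 Also: score merges 667 nm spot intensity and signal to noise from triplicate slides.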 Conditions: higher = more signal.
The target of assay [5] is Neurogenic locus notch homolog protein 2 (Homo sapiens) (UniProt Q04721). Briefly: Notch2 binders on small-molecule microarrays, primary screen, biochemical, small-molecule microarray, 635 nm fluorescence, stem cell growth factors (AID 1073). Conditions: Notch2 binding, higher = more signal.
The target in assay [6] is Pro-neuregulin-1, membrane-bound isoform (Homo sapiens) (UniProt Q02297). Briefly: NRG1 binders on small-molecule microarrays, primary screen, psychiatric disease protein project, biochemical, small-molecule microarray, fluorescence 635/667 (AID 1075).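 Also: score combines 667 nm spot fluorescence with signal to noise.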 The settings on record: NRG1 binding, 635 nm fluorescence, higher = more signal.
The test system of assay [7] is Neuregulin-1 EGF-like domain. In words: binders of neuregulin-1 EGF-like domain, primary screen, biochemical, small-molecule microarray, 635 nm fluorescence (AID 1081).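 Also: binding of the protein to compounds printed on small-molecule microarray slides.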 Conditions: small-molecule microarray binding, higher = more signal.
The nature of assay [8]: FRG1 promoter luciferase signal modulators, primary screen, FRG1 inhibition for FSHD, cell-based, C2C12 myotubes, firefly/Renilla luciferase, luminescence (AID 1084). The settings on record: higher = more signal, called active from +8 up or from −8 down.
Assay [9] in a line: binders of probe aFST on microarray, primary screen, stem cell growth factor project, biochemical, small-molecule microarray, fluorescence 635/667 (AID 1086).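 Also: score merges 667 nm fluorescence with signal-to-noise of each printed compound spot.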 Conditions: higher = more signal.
The nature of assay [10]: binders of probe aHhip on microarray, primary screen, stem cell growth factor project, biochemical, small-molecule microarray, fluorescence 635/667 (AID 1087).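 Also: score merges spot fluorescence at 667nm with spot signal to noise ratio.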 The settings on record: higher = more signal.
For assay [11], the system named is PRMT1 (protein arginine N-methyltransferase 1). Briefly: PRMT1 binders on small-molecule microarrays, primary screen, biochemical, small-molecule microarray, 635 nm fluorescence (AID 1088).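 Also: binding of Prmt1 protein to compounds spotted on small-molecule microarray slides.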 Conditions: small-molecule microarray binding, higher = more signal.
Assay [12] in a line: yeast growth modulation, basal conditions, primary screen, YJM789 clinical isolate, OD600, 24 h (AID 1089).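 Also: growth of clinical yeast isolate S. cerevisiae YJM 789 seeded 1000 cells per well; test concentration not given here.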 Conditions: S. cerevisiae YJM789 growth, higher = more signal, called active from +8 up or from −8 down.
Assay [13] can be described thus: fission yeast growth modulation, primary screen, strain 972, OD600, 24 h, no modulator (AID 1090).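 Also: basal condition with compound alone and no growth modifier present; test concentration not given here.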 Conditions: S. pombe 972 growth, higher = more signal, called active from +8 up or from −8 down.
Assay [14] can be described thus: S. cerevisiae growth modulation with rapamycin, primary screen, strain BY4716, OD600, 96 h (AID 1091). Also: test concentration not given here. Conditions: higher = more signal, called active from +8 up or from −8 down.
In assay [15] the target is Torsin-1A-interacting protein 2 (Homo sapiens) (UniProt Q8NFQ8). Briefly: LULL1 binders on small-molecule microarray, primary screen, cell lysate, human LULL1 lysate, 635/667 nm fluorescence (AID 1092).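 Also: score merges per-feature 667 nm fluorescence with signal-to-noise.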 The settings on record: hLULL1 lysate binding, 635 nm fluorescence, higher = more signal.
Assay [16] can be described thus: E. coli growth modulation, two-sided OD650, primary screen, E. coli filamentation project, strain DRC41, 24 h (AID 1093).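 Also: MC1000 strain lacking acrAB efflux and sulA so SOS filamentation is blocked; test concentration not given here.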 The settings on record: OD650, 24 h, higher = more signal, called active from +8 up or from −8 down.
Assay [17] can be described thus: small-molecule microarray binders of probe aLefty2, primary screen, biochemical, biotinylated probe, 635/667 nm fluorescence (AID 1094).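 Also: score merges spot fluorescence near 667 nm with spot signal-to-noise ratio.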 Conditions: higher = more signal.
In assay [18] the test system is Noggin (protein binding on small-molecule microarray). In words: Noggin binders on small-molecule microarray, primary screen, biochemical, 635/667 nm fluorescence (AID 1095).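 Also: score merges 667 nm feature fluorescence with signal to noise over triplicate slides.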 The settings on record: 635 nm fluorescence, higher = more signal.
Assay [19] has as its target Neurogenic locus notch homolog protein 3 (Homo sapiens) (UniProt Q9UM47). Briefly: NOTCH3 binders on small-molecule microarray, primary screen, biochemical, 635/667 nm fluorescence (AID 1096). Conditions: NOTCH3 binding, 635 nm fluorescence, higher = more signal.
The nature of assay [20]: small-molecule microarray binders of probe aEGFR, primary screen, biochemical, biotinylated probe, 635/667 nm fluorescence (AID 1097).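 Also: probe is a biotinylated anti-EGFR antibody binding compounds printed on slides; score combines fluorescence near 667 nm and signal to noise of each spot.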 Conditions: higher = more signal.

Chain of Pro-neuregulin-1, membrane-bound isoform (Homo sapiens) (Q02297 whole entry, looked up, the tested form may be a part, canonical isoform): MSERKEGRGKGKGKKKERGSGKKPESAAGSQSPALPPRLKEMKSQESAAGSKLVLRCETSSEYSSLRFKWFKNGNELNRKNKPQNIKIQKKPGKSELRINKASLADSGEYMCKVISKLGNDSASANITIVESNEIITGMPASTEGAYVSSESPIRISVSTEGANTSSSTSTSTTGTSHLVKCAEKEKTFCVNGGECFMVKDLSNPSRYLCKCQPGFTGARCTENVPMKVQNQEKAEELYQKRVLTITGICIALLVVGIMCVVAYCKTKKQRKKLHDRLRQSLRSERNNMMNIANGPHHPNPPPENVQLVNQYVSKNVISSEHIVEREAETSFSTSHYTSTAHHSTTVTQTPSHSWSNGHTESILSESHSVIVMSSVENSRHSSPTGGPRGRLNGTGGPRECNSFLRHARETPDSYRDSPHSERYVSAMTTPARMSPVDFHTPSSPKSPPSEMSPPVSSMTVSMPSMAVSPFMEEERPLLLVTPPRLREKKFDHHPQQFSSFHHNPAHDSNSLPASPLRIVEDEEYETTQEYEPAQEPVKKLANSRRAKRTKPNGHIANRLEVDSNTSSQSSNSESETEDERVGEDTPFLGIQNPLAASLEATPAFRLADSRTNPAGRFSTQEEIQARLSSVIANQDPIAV
Chain of Torsin-1A-interacting protein 2 (Homo sapiens) (Q8NFQ8 whole entry, looked up): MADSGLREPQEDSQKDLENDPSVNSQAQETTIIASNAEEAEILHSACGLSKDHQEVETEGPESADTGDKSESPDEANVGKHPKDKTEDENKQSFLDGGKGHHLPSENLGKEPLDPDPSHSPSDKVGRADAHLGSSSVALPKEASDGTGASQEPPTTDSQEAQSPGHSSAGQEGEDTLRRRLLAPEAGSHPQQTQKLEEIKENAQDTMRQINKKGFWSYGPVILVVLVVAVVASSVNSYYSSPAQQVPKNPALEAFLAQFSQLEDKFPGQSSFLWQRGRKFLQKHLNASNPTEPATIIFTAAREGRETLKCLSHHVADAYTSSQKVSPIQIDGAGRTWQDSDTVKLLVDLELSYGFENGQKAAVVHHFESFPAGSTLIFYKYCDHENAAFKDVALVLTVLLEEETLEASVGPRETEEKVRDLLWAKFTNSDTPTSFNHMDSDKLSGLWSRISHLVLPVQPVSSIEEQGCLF
Chain of Neurogenic locus notch homolog protein 2 (Homo sapiens) (Q04721 whole entry, looked up, canonical isoform): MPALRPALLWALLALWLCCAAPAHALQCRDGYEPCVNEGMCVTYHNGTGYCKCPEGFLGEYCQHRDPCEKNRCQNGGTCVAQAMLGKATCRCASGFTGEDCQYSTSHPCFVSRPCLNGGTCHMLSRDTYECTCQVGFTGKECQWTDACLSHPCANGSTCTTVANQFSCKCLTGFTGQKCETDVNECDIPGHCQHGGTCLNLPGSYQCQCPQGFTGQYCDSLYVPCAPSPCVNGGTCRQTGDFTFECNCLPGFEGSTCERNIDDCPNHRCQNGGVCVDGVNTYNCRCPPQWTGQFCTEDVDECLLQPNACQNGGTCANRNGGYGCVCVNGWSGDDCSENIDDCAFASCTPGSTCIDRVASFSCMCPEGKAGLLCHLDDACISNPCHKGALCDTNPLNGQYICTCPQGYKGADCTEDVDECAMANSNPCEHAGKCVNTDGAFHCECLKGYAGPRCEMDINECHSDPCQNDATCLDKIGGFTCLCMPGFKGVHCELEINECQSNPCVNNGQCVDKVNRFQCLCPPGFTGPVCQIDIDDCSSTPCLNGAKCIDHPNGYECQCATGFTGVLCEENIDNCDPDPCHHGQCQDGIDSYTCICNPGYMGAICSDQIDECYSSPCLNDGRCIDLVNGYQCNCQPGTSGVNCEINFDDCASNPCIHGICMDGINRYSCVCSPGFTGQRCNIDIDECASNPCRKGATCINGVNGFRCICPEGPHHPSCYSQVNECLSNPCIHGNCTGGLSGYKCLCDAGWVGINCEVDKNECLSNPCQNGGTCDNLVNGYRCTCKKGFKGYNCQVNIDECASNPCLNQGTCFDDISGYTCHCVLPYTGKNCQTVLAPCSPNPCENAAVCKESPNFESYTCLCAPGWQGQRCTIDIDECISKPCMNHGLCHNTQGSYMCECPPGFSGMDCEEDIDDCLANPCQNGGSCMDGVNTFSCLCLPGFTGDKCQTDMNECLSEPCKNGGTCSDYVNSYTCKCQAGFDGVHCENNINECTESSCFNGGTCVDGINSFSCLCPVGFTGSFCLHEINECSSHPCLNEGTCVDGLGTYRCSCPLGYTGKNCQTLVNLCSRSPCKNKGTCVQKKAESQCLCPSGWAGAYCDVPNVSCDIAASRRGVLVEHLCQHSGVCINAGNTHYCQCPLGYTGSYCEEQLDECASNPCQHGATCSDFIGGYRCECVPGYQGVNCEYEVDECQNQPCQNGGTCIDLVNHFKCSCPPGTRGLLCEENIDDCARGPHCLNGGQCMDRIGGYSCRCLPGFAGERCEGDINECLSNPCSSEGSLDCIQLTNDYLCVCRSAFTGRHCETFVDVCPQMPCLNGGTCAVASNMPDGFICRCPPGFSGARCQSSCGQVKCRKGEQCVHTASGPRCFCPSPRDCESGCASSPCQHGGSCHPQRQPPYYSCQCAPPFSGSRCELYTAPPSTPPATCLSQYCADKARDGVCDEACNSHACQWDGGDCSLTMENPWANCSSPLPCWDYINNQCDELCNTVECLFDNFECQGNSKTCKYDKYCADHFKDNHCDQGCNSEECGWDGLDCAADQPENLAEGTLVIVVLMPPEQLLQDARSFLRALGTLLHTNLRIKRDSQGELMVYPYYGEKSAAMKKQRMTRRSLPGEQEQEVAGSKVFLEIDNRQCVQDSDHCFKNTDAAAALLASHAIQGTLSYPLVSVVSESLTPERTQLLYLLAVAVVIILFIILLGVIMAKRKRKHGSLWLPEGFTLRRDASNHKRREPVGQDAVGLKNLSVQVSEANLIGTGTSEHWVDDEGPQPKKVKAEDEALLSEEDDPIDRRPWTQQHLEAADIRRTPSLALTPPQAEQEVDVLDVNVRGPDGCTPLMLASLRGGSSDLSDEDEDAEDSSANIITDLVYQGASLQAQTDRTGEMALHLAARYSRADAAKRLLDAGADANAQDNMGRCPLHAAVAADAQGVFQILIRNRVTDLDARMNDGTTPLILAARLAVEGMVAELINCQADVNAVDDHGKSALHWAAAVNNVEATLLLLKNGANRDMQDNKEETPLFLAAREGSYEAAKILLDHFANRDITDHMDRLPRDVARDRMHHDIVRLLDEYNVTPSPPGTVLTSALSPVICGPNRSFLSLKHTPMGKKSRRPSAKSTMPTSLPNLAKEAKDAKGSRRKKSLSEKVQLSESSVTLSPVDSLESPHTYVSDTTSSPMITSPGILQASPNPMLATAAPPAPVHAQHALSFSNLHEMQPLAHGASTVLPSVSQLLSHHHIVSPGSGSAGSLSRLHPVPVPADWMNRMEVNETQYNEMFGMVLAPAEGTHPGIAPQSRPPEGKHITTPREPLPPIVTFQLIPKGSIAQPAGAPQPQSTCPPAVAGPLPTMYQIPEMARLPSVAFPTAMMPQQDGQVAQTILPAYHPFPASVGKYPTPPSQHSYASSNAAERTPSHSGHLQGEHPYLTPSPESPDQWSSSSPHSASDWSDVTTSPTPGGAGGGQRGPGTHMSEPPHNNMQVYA

For `O=C(O)[C@]1(CCS(=O)(=O)c2ccccc2)N=C(c2ccc(OCCCO)cc2)O[C@@H]1c1ccccc1`, the composite z-score was 1.19 in assay [1]; -0.106 in assay [2]; 0.115 in assay [3]; -0.0267 in assay [4]; 0.506 in [5]; 1.13 in assay [6]. Further, the composite z-score in assay [7] is 1.05; in assay [9], 0.914; in assay [10] it was 0.744; in [11], 0.464; in [15], 3.4; in [17] it was 0.337. Also, the composite z-score was -0.116 in assay [18], -0.687 in [19] and 0.0021 in [20]. The z-score in [8] is 0.694 (inactive); in assay [12], -0.15 (inactive); in [13], -2.3 (inactive); in assay [14] it was -0.961 (inactive); in [16], 0.0201 (inactive).

As for `COCCCNC(=O)[C@@]1(C)c2ccccc2C(=O)N(c2ccc(C)cn2)[C@H]1c1ccc(CO)cc1`, the composite z-score was -0.722 in [1]; -0.331 in assay [2]; -0.308 in [3]; -1.12 in assay [4]; -1.15 in assay [5]; 0.906 in assay [6]. For the same compound, the composite z-score is 0.632 in [7]; -0.892 in [9]; -0.439 in [10]; 0.194 in assay [11]; 3.55 in assay [15]; -0.428 in assay [17]. Further, the composite z-score in assay [18] is -0.978; in [19] it was -0.99; in assay [20], -0.427. Besides, the z-score in assay [8] was 0.811 (inactive); in assay [12] it was -0.435 (inactive); in assay [13] it was -0.473 (inactive); in assay [14] it was -1.67 (inactive); in [16], 0.288 (inactive).

Regarding `COCCOC(=O)N1C(=O)[C@@]2(c3cc(C#CCC(C(=O)OC)C(=O)OC)ccc31)[C@H](c1ccc(OCCO)cc1)N1[C@H](c3ccccc3)[C@H](c3ccccc3)OC(=O)[C@H]1[C@@H]2C(N)=O`, the composite z-score in [1] was -0.564; in assay [2] it was -0.461; in assay [3], -0.116; in assay [4], 0.245; in [5] it was 1.15; in assay [6], 0.928. Also, the composite z-score in assay [7] amounted to 1.22; in assay [9] it was 0.78; in [10], 0.35; in assay [11], 1.51; in assay [15], 3.22; in assay [17] it was 0.011. Moreover, the composite z-score in [18] is 0.543; in [19] it was 1.13; in [20] it was -0.0238. Further, the z-score was -0.441 (inactive) in assay [8]; 1.47 (inactive) in assay [12]; 0.561 (inactive) in assay [13]; 4.48 (inactive) in [14]; 0.237 (inactive) in assay [16].

Consider `COC(=O)[C@@]1(Cc2ccc(F)cc2)[C@@H]2[C@@H](CC(=O)[C@H]2CC(=O)C(=O)N2CCCC2)CN1C(=O)c1ccccc1`, for which the composite z-score in assay [1] is 0.664; in assay [2], -0.196; in assay [3], 0.0255; in assay [4], 0.56; in assay [5], 1.71; in assay [6], 1.85. In addition, the composite z-score in assay [7] was 1.12; in assay [9], 1.61; in assay [10], -0.24; in assay [11], 1.27; in assay [15] it was 3.67; in assay [17], 0.299. Besides, the composite z-score was -0.413 in assay [18], 1.03 in assay [19] and 0.147 in assay [20]. Further, the z-score was 2.38 (inactive) in assay [8]; 0.347 (inactive) in assay [12]; 1.57 (inactive) in assay [13]; 3.52 (inactive) in assay [14]; -0.708 (inactive) in assay [16].

Regarding `OCCCC1=CC(c2cccs2)N(Cc2cccc(OC(F)(F)F)c2)CC1` (stereo not given), the composite z-score was -0.24 in [1]; -0.487 in [2]; -0.11 in [3]; -0.331 in assay [4]; -0.763 in assay [5]; -0.222 in [6]. Also, the composite z-score is 0.44 in [7]; -0.941 in assay [9]; 0.0401 in assay [10]; 0.532 in assay [11]; 0.365 in assay [15]; -0.0998 in [17]. The composite z-score in [18] is 0.0008; in assay [19], -0.602; in assay [20], -0.115. In addition, the z-score in assay [8] was 0.67 (inactive); in [12] it was -2.28 (inactive); in [13], -14.6 (active); in [14], 1.15 (inactive); in assay [16], -0.15 (inactive).
